Only a selection was taken, and hits are over-represented in it overall.
p53null 32C kill – p53 null cell cytotoxicity, permissive temperature | actives 0.62% (n = 55,000) | H1299-neo p53 null cells, ATP luminescence, 24 h, 32C | AID 903 | Potency, µM (series often up to 46.1 µM), inactives show at the top dose activity change, negative = cytotoxicity, most hits filed as cytotoxic;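 note: potency is the fitted concentration of half-maximal effect; 0% = DMSO only and -100% = full killing by 100 µM tamoxifen; nearly all actives have a fitted effect of over 55% in size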
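Overnight 37C seeding (600 cells/well) of H1299-neo preceded a 24 hr, 32C exposure to compounds up to 46 uM. ATP levels, read by luminescence after 20 min at RT, indicated surviving cells.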
GALC G270D up – galactocerebrosidase G270D activity enhancement, cell-based; Potency, µM (series often up to 57.5 µM), actives largely listed as activators; P54803; AID 1159614; 145M-Twi-hGALC-G270D cells (Twitcher mouse brain line with human GALC G270D), HMU-beta-Gal fluorescence, 48 h; actives 0.1% (n = 45,000); note: potency is the fitted concentration of half-maximal effect; 0% is about no effect; nearly all actives have a fitted effect of over 65% in size
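Fluorogenic HMU-b-Gal hydrolysis (0.1 mM final, pH 5.2 citrate-phosphate with 1 mg/mL sodium taurocholate; carbonate stop buffer) measures mutant GALC activity after compound treatment of live 145M-Twi Twitcher brain cells stably carrying human GALC-G270D, with wild-type GALC line alongside; activation sought.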
NTMT1 inhibitor – blocks human N-terminal methyltransferase 1 activity. Q9BV86. NTMT1 MTase-Glo SAH luminescence, purified enzyme. Potency, µM (highest dose often 114 µM), for the others: top-dose activity change, negative = inhibition, actives largely listed as inhibitors. actives 2.5% (n = 59,000). AID 1645870;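 note: potency is the fitted concentration of half-maximal effect; plate controls were DMSO vehicle for no effect and no enzyme for full effect; nearly all actives have a fitted effect of over 65% in size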
Target sequence (Q9BV86 whole entry, looked up): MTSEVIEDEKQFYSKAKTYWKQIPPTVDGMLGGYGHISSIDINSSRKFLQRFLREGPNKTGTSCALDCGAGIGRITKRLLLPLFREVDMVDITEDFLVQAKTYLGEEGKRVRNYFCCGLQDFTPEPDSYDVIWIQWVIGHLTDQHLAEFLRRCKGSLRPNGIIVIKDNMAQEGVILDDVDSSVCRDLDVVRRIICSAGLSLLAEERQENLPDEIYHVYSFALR
p53null 39C kill – kills p53 null cells at the nonpermissive temperature; actives 0.97% (n = 55,000); H1299 p53-null (neo) cells, 39C, ATPlite viability, 24 h; Potency, µM (doses to about 46.1 µM), for inactives: at the top dose activity, negative = cell killing, hits mostly cytotoxic;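 note: potency is the fitted concentration of half-maximal effect; 0% = DMSO only and -100% = full killing by 100 µM tamoxifen; nearly all actives have a fitted effect of over 50% in size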
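ATP-luminescence viability readout (ATPlite, 20 min RT) after 24 hr compound treatment at 39C of H1299-neo or H1299-p53A138V cells; titration up to 46 uM; normalized to DMSO and 100 uM tamoxifen; Hill-fit AC50.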
FH mod – Identification of activators of human fumarate hydratase by quantitative high-throughput screening. AID 1347055, 2019. actives 0.22% (n = 54,000). Fumarate hydratase, mitochondrial (Homo sapiens), P07954. FH coupled MDH/diaphorase resazurin fluorescence, 15 min. Potency, µM (highest dose often 79.9 µM), without a hit: at the highest dose activity change, negative = inhibition, hits mostly inhibitors; note: potency is the fitted concentration of half-maximal effect; % is set by controls: 0 for no effect and ±100 for the full control effect; the screen sought activators but most active calls are inhibition curves; nearly all actives have a fitted effect of over 45% in size
Sfp PPTase inh – inhibits purified B. subtilis Sfp PPTase; actives 78% (n = 230); purified Sfp PPTase enzyme activity, qHTS; shares compounds with NTMT1 inhibitor; Potency, µM (titrated, usually from 114 µM), for the others: top-dose activity change, negative = inhibition, hits mostly inhibitors
HM489 growth – reduces growth of B. subtilis HM489 strain | shares compounds with NTMT1 inhibitor | B. subtilis HM489 (acpS-) growth, BacTiter-Glo, 5 h | Potency, µM (highest dose often 114 µM), for the others: at the top dose activity change, negative = inhibition, most hits filed as inhibitors | actives 50% (n = 220)
Sfp gel opt – Sfp PPTase inhibition, gel-based detection; shares compounds with NTMT1 inhibitor; purified Sfp PPTase, gel-based product detection; Potency, µM (series often up to 250 µM), for inactives: at the highest dose activity change, negative = inhibition, most hits filed as inhibitors; actives 54% (n = 220)
Sfp inh SAR2 – inhibits B. subtilis Sfp PPTase in second SAR round | shares compounds with NTMT1 inhibitor | purified Sfp enzyme, PPTase activity, qHTS | Potency, µM (top dose mostly 57.1 µM), for the others: top-dose activity change, negative = inhibition, hits mostly inhibitors | actives 87% (n = 230) | AID 602370
HSD17B4 inh – HSD17B4 (human) inhibition, HPGD counter-screen; shares compounds with NTMT1 inhibitor; purified HSD17B4, estradiol/NAD+, NADH fluorescence; Potency, µM (doses to about 57.1 µM), for inactives: at the highest dose activity change, negative = inhibition, usual class: inhibitors; actives 10% (n = 230); AID 743187
ALDH1A1 counter – ALDH1A1 (human) inhibition, HPGD counter-screen | shares compounds with NTMT1 inhibitor | recombinant ALDH1A1, NADH fluorescence, propionaldehyde/NAD+ | Potency, µM (highest dose often 57.1 µM), for the others: at the highest dose activity change, negative = inhibition, most hits filed as inhibitors | actives 93% (n = 230) | AID 743195
NNMT counter – blocks human NNMT methyltransferase | AID 1645878 | NNMT MTase-Glo luminescence, SAH detection | actives 10% (n = 120) | Potency, µM (top dose mostly 57.1 µM), without a hit: top-dose activity, negative = inhibition, most hits filed as inhibitors | shares compounds with NTMT1 inhibitor
Target sequence (P40261 whole entry, looked up): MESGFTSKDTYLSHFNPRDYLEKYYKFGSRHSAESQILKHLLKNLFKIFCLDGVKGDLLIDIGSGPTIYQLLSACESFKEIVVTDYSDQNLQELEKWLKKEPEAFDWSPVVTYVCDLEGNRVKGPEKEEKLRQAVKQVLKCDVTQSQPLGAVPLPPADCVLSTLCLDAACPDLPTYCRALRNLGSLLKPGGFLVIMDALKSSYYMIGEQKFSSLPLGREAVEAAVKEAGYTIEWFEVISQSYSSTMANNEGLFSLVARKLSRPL
* marks the source's active call; other numbers are inactive results; i = inactive; ? = inconclusive; · = not tested or not shown; [ ] = dose if it differs, or a comment. Calls come from the whole dose curve; as a rule, active = well fitted curve in the direction sought with a large enough effect; inconclusive = small, poorly fitted or top-dose-only effect, or another doubt; inactive = no such curve, though single readings can be large; an effect the other way counts as inactive or inconclusive.

SMILES	p53null 32C kill	GALC G270D up	NTMT1 inhibitor	p53null 39C kill	FH mod	Sfp PPTase inh	HM489 growth	Sfp gel opt	Sfp inh SAR2	HSD17B4 inh	ALDH1A1 counter	others
COc1cccc(/C=C(\C#N)c2nc3ccc(C)cc3[nH]2)c1	?	i	?	?	-11%	·	·	·	·	·	·
CCC1C(=O)OC23C=C[C@@H]4C(C(=O)O)=CO[C@H](O[C@@H]12)[C@@H]43 (some centres not stated)	·	·	17%[57.5 µM]	·	7%	·	·	·	·	·	·
CN(C)C/C=C/C(=O)Nc1cc2c(Nc3ccc(F)c(Cl)c3)ncnc2cc1OC1CCOC1 (configuration not stated)	·	·	6.3µM*	·	16%	·	·	·	·	·	·	NNMT counter=?
COc1cc2ncnc(Nc3cccc(I)c3)c2cc1OC	·	·	22µM*	·	-4%	·	·	·	·	·	·	NNMT counter=?
O=S(=O)(c1ccccc1)c1nc(-c2ccc(F)cc2)oc1NCc1ccccc1	11%	i	5%	0%	-22%	·	·	·	·	·	·
Cc1cc(N2CCOCC2)cc2[nH]c(-c3c(NC[C@@H](O)c4cccc(Cl)c4)cc[nH]c3=O)nc12	·	·	?	·	?	·	·	·	·	·	·	NNMT counter=?
COc1cccc(CNc2ccc(S(=O)(=O)Nc3nccs3)cc2)c1OC	·	·	-2%	·	·	·	·	·	·	·	·
Cc1ccnc(NC(=S)N2CCC(Nc3cccc(C(F)(F)F)c3)CC2)c1	·	·	-17%	·	·	1.9µM*	12µM*	0.4µM*	1µM*	2%	4.8µM*
COc1ccc(C(=O)Nc2ccc3oc(-c4cccc5c(Br)cccc45)nc3c2)cc1	-2%	i	6%	6%	-9%	·	·	·	·	·	·
Cc1cnc(Nc2ccc(F)cc2Cl)nc1-c1c[nH]c(C(=O)NC(CO)c2cccc(Cl)c2)c1 (configuration not stated)	·	·	-6%[57.5 µM]	·	-15%	·	·	·	·	·	·	NNMT counter=-17%
Cc1ccc2cc(-c3c(C)ccc(C(=O)c4c(-c5ccccc5)n(C)n(-c5ccccc5)c4=O)c3N)ccc2n1	·	·	?	·	-10%	·	·	·	·	·	·
COc1cccc(NC(=S)N2CCN(c3cccc(C(F)(F)F)c3)CC2)n1	·	·	·	·	·	13µM*	42µM*	20µM*	11µM*	19µM*	15µM*
